{"source": "the supplement of paper PMC8975748", "note": "Structures can show the parent of a compound that is named as a salt."}
{"system": "Saccharomyces cerevisiae BY4741 SeMeCo community", "test": "z-score of subpopulation abundance vs DMSO median, subpopulation auxotrophic for LM; higher = larger share of this subpopulation than in DMSO controls", "settings": "10 µM; 24 h; SM minimal medium; subpopulation (auxotrophy): LM", "experimental": "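Fluorescent four-plasmid SeMeCo (self-establishing metabolically cooperating S. cerevisiae BY4741 community; plasmids pH-mRuby2, pL-mWasabi, pU-eCFP, pM-TagRFP657) was grown 24 h in minimal SM medium with each Selleck FDA-approved drug at 10 µM in 384-well plates. Cells were fixed and imaged by high-content confocal microscopy. For each auxotrophic subpopulation (and the prototroph), a z-score gives the deviation from the DMSO vehicle-control population median.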"}
{"smiles": "OCc1ccccc1O[C@@H]1O[C@H](CO)[C@@H](O)[C@H](O)[C@H]1O", "note": "[Salicin]", "z-score of subpopulation abundance": 0.72}
{"smiles": "COC(=O)C1=C(C#N)NC(C)=C(C(=O)OC(C)C)C1c1cccc([N+](=O)[O-])c1", "note": "(stereo not given) [Nilvadipine]", "z-score of subpopulation abundance": -0.12}
{"smiles": "Oc1ccc(C2CNCCc3c2cc(O)c(O)c3Cl)cc1", "note": "(stereo not given) [Fenoldopam mesylate]", "z-score of subpopulation abundance": 2.31}
{"smiles": "CC(=O)OCC[N+](C)(C)C", "note": "[Acetylcholine iodide]", "z-score of subpopulation abundance": -0.62}
{"smiles": "COc1ccc(CCN(C)CCCC(C#N)(c2ccc(OC)c(OC)c2)C(C)C)cc1OC", "note": "(stereo not given) [Verapamil HCl]", "z-score of subpopulation abundance": 0}
{"smiles": "C[C@@H](O)[C@H]1C(=O)N2C(C(=O)O)=C(S[C@@H]3CN[C@H](CNS(N)(=O)=O)C3)[C@H](C)[C@H]12", "note": "[Doripenem Hydrate]", "z-score of subpopulation abundance": -0.44}
{"smiles": "CCn1cc(C(=O)O)c(=O)c2ccc(C)nc21", "note": "[Nalidixic acid]", "z-score of subpopulation abundance": 0.23}
{"smiles": "CC[C@H]1OC(=O)[C@H](C)[C@@H](O[C@H]2C[C@@](C)(OC)[C@@H](O)[C@H](C)O2)[C@H](C)[C@@H](O[C@@H]2O[C@H](C)C[C@H](N(C)C)[C@H]2O)[C@](C)(O)C[C@@H](C)CN(C)[C@H](C)[C@@H](O)[C@]1(C)O", "note": "[Azithromycin]", "z-score of subpopulation abundance": 0.27}
{"smiles": "COc1ccc(C(Cl)=C(c2ccc(OC)cc2)c2ccc(OC)cc2)cc1", "note": "[Chlorotrianisene]", "z-score of subpopulation abundance": 1.34}
{"smiles": "CN(C)CCCC1(c2ccc(F)cc2)OCc2cc(C#N)ccc21", "note": "(stereo not given) [Citalopram HBr]", "z-score of subpopulation abundance": -0.05}
{"smiles": "CCN1CCN(c2cc3c(cc2F)c(=O)c(C(=O)O)cn3C2CC2)CC1", "note": "[Enrofloxacin]", "z-score of subpopulation abundance": 0.01}
{"smiles": "CCOC(=O)C1=C[C@]2(CC)CCCN3CCc4c(n1c1ccccc41)[C@@H]32", "note": "[Vinpocetine]", "z-score of subpopulation abundance": 0.73}
{"smiles": "Nc1nc2c(ncn2COC(CO)CO)c(=O)[nH]1", "note": "[Ganciclovir]", "z-score of subpopulation abundance": -0.15}
{"smiles": "Cc1nc(NC(=O)N2CCC[C@H]2C(N)=O)sc1-c1ccnc(C(C)(C)C(F)(F)F)c1", "note": "[Alpelisib (BYL719)]", "z-score of subpopulation abundance": -1.01}
{"smiles": "CO[C@@H]1[C@@H](O[C@@H]2O[C@H](C)[C@@H](O[C@H]3C[C@@](C)(O)[C@@H](O)[C@H](C)O3)[C@H](N(C)C)[C@H]2O)[C@@H](CC=O)C[C@@H](C)[C@@H](O[C@H]2CC[C@H](N(C)C)[C@@H](C)O2)/C=C/C=C/C[C@@H](C)OC(=O)C[C@H]1OC(C)=O", "note": "[Acetylspiramycin (ASPM)]", "z-score of subpopulation abundance": 1.53}
{"smiles": "CCCCCOc1ccccc1/C(=C\\SC)n1ccnc1", "note": "[Neticonazole Hydrochloride]", "z-score of subpopulation abundance": -1.01}
{"smiles": "CO/N=C(\\C(=O)N[C@@H]1C(=O)N2C(C(=O)O)=CCS[C@H]12)c1csc(N)n1", "note": "[Ceftizoxime]", "z-score of subpopulation abundance": -0.02}
{"smiles": "O=C(O)CCCCCCCC(=O)O", "note": "[Azelaic acid]", "z-score of subpopulation abundance": 0.3}
{"smiles": "COCCOC(=O)C1=C(C)NC(C)=C(C(=O)OC(C)C)C1c1cccc([N+](=O)[O-])c1", "note": "(stereo not given) [Nimodipine]", "z-score of subpopulation abundance": -0.2}
{"smiles": "CN1CCc2cc3c(cc2C(=O)Cc2ccc4c(c2C1)OCO4)OCO3", "note": "[Protopine]", "z-score of subpopulation abundance": 1.78}
{"smiles": "N=C(N)NC(=N)N1CCOCC1", "note": "[Moroxydine HCl]", "z-score of subpopulation abundance": 0.58}
{"smiles": "CC1=C(C(=O)O)N2C(=O)[C@@H](NC(=O)[C@H](N)C3=CCC=CC3)[C@H]2SC1", "note": "[Cefradine]", "z-score of subpopulation abundance": -0.58}
{"smiles": "Nc1nc(N)c2nc(-c3ccccc3)c(N)nc2n1", "note": "[Triamterene]", "z-score of subpopulation abundance": 5.63}
{"smiles": "CO[C@@]1(NC(=O)Cc2cccs2)C(=O)N2C(C(=O)O)=C(COC(N)=O)CS[C@@H]21", "note": "[Cefoxitin sodium]", "z-score of subpopulation abundance": -1.09}
{"smiles": "C[C@]12CC[C@@H]3c4ccc(O)cc4CC[C@H]3[C@@H]1CCC2=O", "note": "[Estrone]", "z-score of subpopulation abundance": 0.03}
{"smiles": "CC(C)COc1ccc(CNC(=O)N(Cc2ccc(F)cc2)C2CCN(C)CC2)cc1", "note": "[Pimavanserin]", "z-score of subpopulation abundance": -0.48}
{"smiles": "CCOC(=O)C1=C(C)NC(C)=C(C(=O)OCC)C1c1ccccc1/C=C/C(=O)OC(C)(C)C", "note": "[Lacidipine]", "z-score of subpopulation abundance": 1.6}
{"smiles": "C[C@]12CC[C@@H]3c4ccc(O)cc4CC[C@H]3[C@@H]1CC[C@@H]2O", "note": "[Estradiol]", "z-score of subpopulation abundance": -0.16}
{"smiles": "OCCOCCN1CCN(C2=Nc3ccccc3Sc3ccccc32)CC1", "note": "[Quetiapine Fumarate]", "z-score of subpopulation abundance": 0.32}
{"smiles": "COc1cc(NS(=O)(=O)c2ccc(N)cc2)ncn1", "note": "[Sulfamonomethoxine]", "z-score of subpopulation abundance": -0.55}
{"smiles": "Cc1[nH]c(=O)c(C#N)cc1-c1ccncc1", "note": "[Milrinone]", "z-score of subpopulation abundance": -0.5}
{"smiles": "CCOc1ccc2nc3cc(N)ccc3c(N)c2c1", "note": "[Ethacridine lactate monohydrate]", "z-score of subpopulation abundance": 4.18}
{"smiles": "COc1ccc2cc3[n+](cc2c1OC)CCc1cc2c(cc1-3)OCO2", "note": "[Berberine Sulfate]", "z-score of subpopulation abundance": -0.28}
{"smiles": "CO/N=C(\\C(=O)N[C@@H]1C(=O)N2C(C(=O)[O-])=C(C[N+]3(C)CCCC3)CS[C@H]12)c1csc(N)n1", "note": "[Cefepime Dihydrochloride Monohydrate]", "z-score of subpopulation abundance": 0.72}
{"smiles": "C[C@H]1[C@H](NC(=O)/C(=N\\OC(C)(C)C(=O)O)c2csc(N)n2)C(=O)N1S(=O)(=O)O", "note": "[Aztreonam]", "z-score of subpopulation abundance": 0.99}
{"smiles": "O=C(CCCN1CCC(O)(c2ccc(Cl)cc2)CC1)c1ccc(F)cc1", "note": "[Haloperidol]", "z-score of subpopulation abundance": 0.48}
{"smiles": "C=C[C@H]1CN2CC[C@H]1C[C@H]2[C@H](O)c1ccnc2ccc(OC)cc12", "note": "[Quinine HCl Dihydrate]", "z-score of subpopulation abundance": -0.52}
{"smiles": "C[N+](C)(C)CCO.[Cl-]", "note": "[Choline Chloride]", "z-score of subpopulation abundance": -0.75}
{"smiles": "O=C1Nc2ccccc2C1=O", "note": "[Isatin]", "z-score of subpopulation abundance": -0.62}
{"smiles": "COc1ccc(C(C)=O)c(O)c1", "note": "[Paeonol]", "z-score of subpopulation abundance": 0.14}
